PubChem BioAssay (Tox21)
Inconclusive results are not listed. Entries that show only a call come without a potency. Values without a mark were called inactive. Activity calls are given as the source filed them. Calls follow the shape of the dose curve; as a rule, active = well fitted cell-killing curve with a large enough effect in the repeat runs; inconclusive = weak or mixed curves, or effect the other way; inactive = flat fitted curve, though single readings scatter.

Assay: qHTS assay to identify small molecule agonists of the constitutive androstane receptor (CAR) signaling pathway - cell viability counter screen (AID 1224836); also: nearly all actives have a fitted effect of over 45% in size
Details: HepG2-CYP2B6-hCAR viability, CellTiter-Fluor, 23 h, PK11195 added to every well; series mostly up to 92.4 µM
Excerpt: U.S. Tox21 Program National Center for Advancing Translational Sciences [NCATS] NIH Chemical Genomics Center [NCGC] U.S. Environmental Protection Agency [EPA] National Institutes of Environmental Health Sciences [NIEHS] National Toxicology Program [NTP] U.S. Food and Drug Administration [FDA] Tox21 Assay Overview: The constitutive androstane receptor (CAR) is a nuclear receptor which regulates multiple drug metabolizing enzymes (DMEs) and transporters. Activating CAR will generally increase the transcription and subsequent translation of CYP2B6 and CYP3A4. These two DMEs represent about 50% of the drug metabolizing potential in the body. […] Recently, there have also been studies performed indicating CARs role in energy metabolism and cancer therapy. Therefore, inducing CARs activity could have a potential effect on diabetes and cancer. Identifying environmental toxins and compounds which modulate CAR, through the use of the Tox21 10K compound collection, will be an important step in determining the toxicity and potential therapeutic effects these factors will have on the human body. To differentiate true CAR agonists from cytotoxic substances, the assay is multiplexed with a cell viability assay.
Tox21 Assay Protocol Summary: A double-stable (hCAR and CYP2B6-2.2kb) transfected cell line, derived from human hepatoma (HepG2) cells, was utilized for the duration of the quantitative high-throughput screens. The HepG2-CYP2B6-hCAR cells were dispensed at 2500 cells/4 uL/well in 1536-well white solid bottom plates using a Multidrop Combi. After the assay plates were incubated at 37 C/5% CO2 for 4 hrs, 23 nL of compounds at 15 concentrations (from 5-48 columns) or positive control (from 1 to 4 columns) were transferred to the assay plates using a Pintool station. One uL of PK11195 (final concentration = 0.75 uM) was added, using a Flying Reagent Dispenser, inside each well. After a 23 hr incubation period at 37 C/5% CO2, 1 uL of CellTiter-Fluor reagent was added into each well of the assay plates using a Flying Reagent Dispenser. The fluorescence intensity in the plates was then measured using a ViewLux plate reader.
Potency is read from the fitted curve at half-maximal effect.

Row | SMILES | Potency | viability change, negative = cytotoxic
1 | Cc1cc(S(=O)(=O)O)ccc1N=Nc1c(O)ccc2ccccc12 | 48.6 µM (active) | –
2 | CCCCCCCC/C=C\CCCCCCCC(=O)OC | inactive | –
3 | C=CCNc1nc(NCC=C)nc(N2CCN(C(c3ccc(F)cc3)c3ccc(F)cc3)CC2)n1 | inactive | –
4 | Cc1oc(C)c(C(=O)Nc2ccccc2)c1C | inactive | –
5 | CCCOCCOCCO | inactive | –
6 | CC(N)CN (stereo not given) | inactive | –
7 | Cc1c(C(=O)NN2CCCCC2)nn(-c2ccc(Cl)cc2Cl)c1-c1ccc(Cl)cc1 | inactive | –
8 | C[C@]12CCC(=O)C=C1C=C[C@@H]1[C@@H]2CC[C@@]2(C)[C@H]1CC[C@@]21CCC(=O)O1 | inactive | –
9 | Cc1cc2nc3ccc(=[N+](C)C)cc-3sc2cc1N | 21.1 µM (active) | –
10 | O=C(/C=C/c1ccccc1)OCCCc1ccccc1 | inactive | –
11 | CN(C(=O)C(Cl)Cl)c1ccc(OC(=O)c2ccco2)cc1 | inactive | –
12 | CCCCC(CC)C(=O)OCCOCCOCCOCCOC(=O)C(CC)CCCC (stereo not given) | inactive | –
13 | C=CC(C)=CCC=C(C)C | inactive | –
14 | CC(C)(C)C(=O)C(Oc1ccc(Cl)cc1)n1ccnc1 (stereo not given) | inactive | –
15 | O=S(=O)(c1ccccc1)c1ccc(Cl)cc1 | inactive | –
16 | C[Si](NC1CCCCC1)(NC1CCCCC1)NC1CCCCC1 | inactive | –
17 | CCOCCn1c(C2CCN(CCc3ccc(C(C)(C)C(=O)O)cc3)CC2)nc2ccccc21 | inactive | –
18 | CCc1cccc(N(C)C(N)=Nc2cccc3ccccc23)c1 | inactive | –
19 | O=C(O)c1cccnc1C(=O)O | inactive | –
20 | N#C[C@@H]1C[C@@H]2C[C@@H]2N1C(=O)[C@@H](N)C12CC3CC(CC(O)(C3)C1)C2 | inactive | –

Row | SMILES | Potency | viability change, negative = cytotoxic
21 | CCCCC(CC)CNCC(CC)CCCC (stereo not given) | inactive | –
22 | CC(=O)N(c1onc(C)c1C)S(=O)(=O)c1ccc(N)cc1 | inactive | –
23 | CCC(C)=O | inactive | –
24 | O=[N+]([O-])c1cccc(S(=O)(=O)NCCNS(=O)(=O)c2cccc([N+](=O)[O-])c2)c1 | inactive | –
25 | CCC(C)(O)CCC=C(C)C (stereo not given) | inactive | –
26 | C=CCCCCCCCCCCCCCCCC | – | -0.127% [at 8.39 µM]
27 | CC1=CC(O)CC(C)(C)C1 (stereo not given) | inactive | –
28 | Nc1nccs1 | inactive | –
29 | CN1CCCN=C1/C=C/c1cccs1 | inactive | –
30 | COCCOC | 1.64 µM (active) | –
31 | C1COCO1 | inactive | –
32 | O=C(O)c1cccc(O)c1 | inactive | –
33 | CO[Si](C)(OC)OC | inactive | –
34 | CC[C@H](NC(=O)c1cc(F)ccc1NS(=O)(=O)c1cccc2cccnc12)c1ccccc1 | inactive | –
35 | CC(=O)Nc1ccccc1C | inactive | –
36 | Cc1ccc(/C=N/n2c(-c3ccccc3)csc2=S)cc1 | inactive | –
37 | N#C/C(=C1/SC[C@@H](c2ccc(Cl)cc2Cl)S1)n1ccnc1 | inactive | –
38 | COc1ccccc1N=Nc1c(S(=O)(=O)O)cc2cc(S(=O)(=O)O)cc(NC(C)=O)c2c1O | 25.7 µM (active) | –
39 | Cc1ccc(S)cc1 | inactive | –
40 | CCOC(=O)c1ccccc1C | inactive | –
